# SNCA expr inh = Primary qHTS assay for inhibitors of alpha-synuclein gene (SNCA) expression. 0.17% of 140,000 active. AID 1671194, 2021. HEK-293 SNCA-luciferase knock-in, luminescence, 24 h. Potency, µM (doses to about 57.2 µM), inactives show top-dose activity change, negative = inhibition, actives largely listed as inhibitors;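 further: potency means the concentration at half of the fitted maximal effect; plate controls were DMSO cells for no effect and cell-free wells for full effect; nearly all actives have a fitted effect of over 45% in size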
# IP6K1 inhibitor = Primary qHTS assay for small molecule inhibitors of Inositol hexaphosphate kinase 1 (IP6K1) | Inositol hexakisphosphate kinase 1 (Homo sapiens), Q92551 | IP6K1 kinase, ADP-Glo luminescence, 2 h; hits give low values | activity change, % (series mostly up to about 58 µM) | 0.81% of 140,000 active | AID 1645851, 2021; in the data active means activity change below about -25%; further: on the % scale 0 is the no-effect control and ±100 the full control effect
# Target sequence (Q92551 whole entry, looked up): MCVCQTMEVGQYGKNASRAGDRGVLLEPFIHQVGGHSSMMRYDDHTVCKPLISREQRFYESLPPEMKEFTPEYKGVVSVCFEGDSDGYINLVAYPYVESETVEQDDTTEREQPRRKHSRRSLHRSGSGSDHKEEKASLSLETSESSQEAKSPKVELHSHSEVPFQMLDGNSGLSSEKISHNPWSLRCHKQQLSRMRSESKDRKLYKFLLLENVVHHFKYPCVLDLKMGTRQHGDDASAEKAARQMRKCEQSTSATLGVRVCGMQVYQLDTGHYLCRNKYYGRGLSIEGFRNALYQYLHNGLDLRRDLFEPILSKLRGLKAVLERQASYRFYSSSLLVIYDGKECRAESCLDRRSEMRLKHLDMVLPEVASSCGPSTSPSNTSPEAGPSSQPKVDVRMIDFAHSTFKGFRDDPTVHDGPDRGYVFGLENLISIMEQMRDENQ
#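 ADP-Glo luminescence measures ADP made by human IP6K1 during a 2 h RT reaction with ATP/IP6 (mix at 1.3 mM/130 uM); top library doses 57.5 and 19.1 uM final.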
# HEK293 viab = GF-AFC viability counterscreen for inhibitors of alpha-synuclein gene (SNCA) expression. HEK-293-SNCA-luc viability, GF-AFC fluorescence, 24 h. Potency, µM (highest dose often 57.1 µM), for the others: at the highest dose activity change, negative = cytotoxicity, most hits filed as cytotoxic. 0.12% of 150,000 active. AID 1671193, 2021;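 further: potency means the concentration at half of the fitted maximal effect; 0% = DMSO-treated cells and -100% = medium-only wells without cells; nearly all actives have a fitted effect of over 30% in size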
#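 Cytotoxicity counterscreen: after 24 h compound treatment of genome-edited SNCA-luciferase HEK-293 cells, live-cell protease substrate GF-AFC read by fluorescence after 30 min; activity scaled between DMSO (0%) and medium-only (-100%), curves Hill-fitted.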
# KDM5B inhibitor = Primary screen for KDM5B Histone Demethylases FDH-coupled qHTS; Lysine-specific demethylase 5B (Homo sapiens), Q9UGL1; KDM5B demethylase, FDH-coupled NADH fluorescence (FDH is formaldehyde dehydrogenase); Potency, µM (top dose mostly 57.7 µM), usual class: inhibitors; 2.6% of 220,000 active; AID 1347165, 2019; further: potency means the concentration at half of the fitted maximal effect; 0% is about no effect; nearly all actives have a fitted effect of over 70% in size
#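 Inhibition is measured as reduced NADH fluorescence generation from FDH coupling to formaldehyde release. Truncated KDM5BΔAP at 200 nM final acts on H3K4me3 peptide (12.5 µM in substrate mix) in pH 7.5 HEPES buffer with Tween-20, 30 min, room temperature.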
# IP6K1 conf = Confirmatory qHTS assay for small molecule inhibitors of Inositol hexaphosphate kinase 1 (IP6K1) | AID 1645852, 2021 | Potency, µM (highest dose often 49 µM), without a hit: at the highest dose activity change, negative = inhibition, most hits filed as inhibitors | shares compounds with IP6K1 inhibitor | 13% of 1,200 active | recombinant IP6K1 kinase, ADP-Glo luminescence, 2 h; further: potency means the concentration at half of the fitted maximal effect; on the % scale 0 is the no-effect control and ±100 the full control effect; nearly all actives have a fitted effect of over 65% in size
# * = called active by the depositor; i = inactive; ? = inconclusive; . = no result given; ! = a repeat was not active; [ ] = remark or other dose. This is a sample that favours compounds with a hit; in the whole collection about 2.9% have one here. Unless noted, the call rests on the fitted dose curve; in most records, active means well fitted curve in the direction sought with a large enough effect; inconclusive means small, poorly fitted or top-dose-only effect, or another doubt; inactive means no such curve, though single readings can be large; an effect the other way counts as inactive or inconclusive.
SMILES,SNCA expr inh,IP6K1 inhibitor,HEK293 viab,KDM5B inhibitor,IP6K1 conf
Clc1ccccc1-c1nc(-c2ccncc2)no1,193%[25.6 µM],-25*,-14%[23.9 µM],.,?
O=C(Nc1ccc(NC(=O)C2CC2)cc1)C1CCCCC1,.,.,.,i,.
Cn1c(SCC(=O)NCC(F)(F)F)nnc1-c1cc2c(s1)CCC(C(C)(C)C)C2 (centres undefined),.,.,.,i,.
Cc1nn(-c2ccccc2[N+](=O)[O-])c(C)c1[C@@H]1C=C[C@@H](NCc2ccco2)C1,-25%[87.6 µM],-7,?,?,.
Cc1ccc(CNC(=O)c2ccc3c(c2)NC(=O)C(CS(=O)(=O)Cc2cccc(F)c2)N3)cc1 (centres undefined),-15%,-35*,-9%,?,-3%
O=C(NCCc1ccccc1)c1ccc2nnc(Cc3ccc(Cl)cc3)n2c1,-17%,-12,?,.,.
CNC(=S)N/N=C/c1cccc([N+](=O)[O-])c1,.,.,.,i,.
Cc1cn2nc(C(=O)NCc3ccc(F)cc3F)cc2c(N(C)Cc2ccccc2)n1,-28%,0,8%,i,.
O=C(CSCc1cccs1)NCC1CCCO1 (centres undefined),.,.,.,i,.
COc1ccc(-c2cc3nc4c(c(=O)n3[nH]2)CN(C(=O)CC(C)C)CC4)cc1,-18%,2,1%,?,.
O=C(NCCc1ccccc1)C1CC(=O)N(c2n[nH]c3cccc(F)c23)C1 (centres undefined),-6%,-5,-3%,i,.
O=C(Nc1ccc(Cl)cc1)N1CCN(c2ccc3nnc(-c4ccccc4)n3n2)CC1,-17%,-30*!,?,?,?
CCC(C)c1ccc(NC(=O)COC(=O)c2cc(=O)c3ccccc3o2)cc1 (centres undefined),.,.,.,i,.
FC(F)(F)c1ccccc1-c1nc(NCc2ccc(Cl)cc2)c2ccccc2n1,.,.,.,.,-2%
O=C(Nc1cnc(N2CCN(c3ccccc3)CC2)c(C(=O)O)c1)c1cccs1,-2%,-28*,-21%,?,?
Cc1cc(C(C)Nc2ccccc2C(=O)O)c2nc(N3CCOCC3)cc(=O)n2c1 (centres undefined),.,1,-18%,.,-11%
CCOC(=O)N1CCN(Cc2nc3cc(NC(=O)c4ccccc4Cl)ccc3n2C(C)C)CC1,-29%,-25*,-8%,?,-12%
Cc1cc(C)cc(NC(=O)CSc2nc3c(cnn3-c3ccc(F)cc3)c(=O)[nH]2)c1,-15%,-3,-6%,i,.
O=C(N[C@@H]1CN(Cc2ccccn2)CCC[C@H]1O)c1ccc(OCc2ccccc2)cc1,-16%[87.6 µM],-33*,-15%[87.6 µM],i,17%
CCc1nc2ccc(C(=O)NCc3ccc(N(C)C)cc3)cc2nc1CC,12%,-26*,-1%,i,-16%
CC(C)C[C@@H]1N[C@H](C(=O)NCCOc2ccccc2)Cc2cn(C)c3cccc1c23,?,-14,?,?,.
CC(=O)NCc1ccc(C(=O)NCC2(c3ccccc3)CCCCC2)cc1,.,.,.,i,.
CCOC(=O)c1cnc2cc(Cl)c(OC)cc2c1Nc1ccc(Br)cc1C,-13%,1,-1%,?,.
CC(C)(C)C(=O)NC1CCCN(c2ccc3nnc(C4CC4)n3n2)C1 (centres undefined),.,3,.,.,.
O=C(c1c(F)cccc1F)N(Cc1ccc2[nH]ccc2c1)C1CC1,.,.,.,i,.
SMILES,SNCA expr inh,IP6K1 inhibitor,HEK293 viab,KDM5B inhibitor,IP6K1 conf
CCCCC(=O)Nc1ccccc1C(=O)OCc1cc(=O)n2nc(C3CCCCC3)sc2n1,-1%,-28*,-20%,?,-15%
Cc1nn(-c2ccccc2)c(OC(=O)c2ccccc2)c1S(=O)(=O)c1ccccc1,-18%,-33*,9%,?,46%
CN(Cc1cccc(N2CCN(S(=O)(=O)c3c(Cl)cccc3Cl)CC2)c1)S(C)(=O)=O,.,25,.,.,.
COc1ccc(-c2nc3cc(C)ccn3c2NC(=O)c2ccc(F)cc2)cc1,24%,-32*,?,?,?
COc1cccc(NC(=O)c2cnc3c(c2)N(C(=O)Cc2ccc(C(C)C)cc2)CCC3)c1,?,10,?,?,.
Cc1cc(F)c(C(=O)Nc2cccc(-c3nncn3C(C)C)n2)cc1-n1cnc(C2CC2)c1,.,-35*,?,.,?
COc1ccc(CNc2ncnc3c2CN(C2CCCNCC2)C(=O)CN3C)cc1 (centres undefined),2%,-2,1%,?,.

# Compound activity from PubChem BioAssay.
